# Assay outcomes (PubChem)
# Compounds with a hit are over-represented: about 3.5% of the library has one in this group of screens.
# GPR151 ag = activators of human GPR151, primary screen, cell-based, PathHunter beta-arrestin, luminescence | PathHunter beta-arrestin GPR151 cells | activation, % at 11.2 µM | G-protein coupled receptor 151 (Homo sapiens), Q8TDV0 | actives 1% (n = 650,000); in the data active = activation above about 4.9%;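 note: 0% = median of compound wells and 100% = cells with positive control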
# Target sequence (Q8TDV0 whole entry, looked up): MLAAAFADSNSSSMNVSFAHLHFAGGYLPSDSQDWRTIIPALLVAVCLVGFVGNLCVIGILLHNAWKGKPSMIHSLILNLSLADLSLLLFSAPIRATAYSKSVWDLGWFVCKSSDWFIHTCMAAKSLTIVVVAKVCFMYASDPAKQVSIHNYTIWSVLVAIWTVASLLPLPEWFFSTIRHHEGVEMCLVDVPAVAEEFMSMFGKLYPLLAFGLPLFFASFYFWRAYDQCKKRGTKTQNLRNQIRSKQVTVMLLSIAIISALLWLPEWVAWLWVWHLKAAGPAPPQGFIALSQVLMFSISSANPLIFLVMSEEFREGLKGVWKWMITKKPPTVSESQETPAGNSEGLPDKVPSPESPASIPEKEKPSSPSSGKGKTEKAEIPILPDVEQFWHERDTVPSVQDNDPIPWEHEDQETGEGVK
# FBW7 act = FBW7 E3 ligase activators, primary screen, biochemical, AlphaScreen, human; AlphaScreen FBW7–phospho-cyclin E peptide binding, activator screen; normalized activity (activation), % at 26.1 µM; AID 1259310, 2017; actives 0.13% (n = 650,000); F-box/WD repeat-containing protein 7 (Homo sapiens), Q969H0; in the data active = normalized activity above about 1.9%;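 note: purified mutant Fbw7 with reduced substrate affinity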
# TEAD-YAP block = TEAD-YAP interaction inhibition, primary screen, TEAD-YAP interaction inhibitor project, luminescence, HEK-TIYL cells | TEAD-Gal4/YAP UAS-luciferase luminescence | actives 1.4% (n = 640,000) | inhibition, % at 9.12 µM; in the data active = inhibition above about 32%;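 note: 0% = median of test compound wells and 100% = reference inhibitor wells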
# MITF inh = MITF inhibitors, primary screen, biochemical, AlphaScreen, human; Microphthalmia-associated transcription factor (Homo sapiens), O75030; AlphaScreen MITF homodimerization, bead proximity signal; inhibition, % at 2.6 µM; actives 0.91% (n = 650,000); AID 1259374, 2018; in the data active = inhibition above about 50%;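 note: 0% = vehicle wells with protein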
# Numbers without * were called inactive; . = no result shown.
SMILES,GPR151 ag,FBW7 act,TEAD-YAP block,MITF inh
COC(=O)C1=C(O)/C(=C/c2ccc(OCC(=O)Nc3ccccc3OC)cc2)N=C1C,1,0,-8,4
N#Cc1ccc(Cn2nc(-c3cccnc3)oc2=O)cc1,0,0,4,-8
C#CCn1c(=NC(=O)C2COc3ccccc3O2)sc2cc(OC)c(OC)cc21 (stereo not given),1,0,35*,8
Cc1cc(C)n(C)c(=O)c1[N+](=O)[O-],1,0,-1,-2
CCOC(=O)c1c(C)oc2ccc(NS(=O)(=O)c3ccc(Br)cc3)cc12,0,0,-9,-5
COc1cc(OC)c(CN2CCN(Cc3ccc4c(c3)OCO4)CC2)cc1Br,3,0,-5,39
CCOc1c(I)cc(/C=C(\C#N)C(N)=O)cc1OC,0,0,4,7
COc1cc(C(=O)Nc2ccc(I)cc2)cc(OC)c1OC,0,0,35*,-13
O=C1CS/C(=N/N=C/c2ccccc2)N1,-1,0,-1,0
O=C(Nc1ccc(Cl)cc1)c1nn2cccnc2c1Cl,0,0,-66,5
O=c1oc(-c2ccccc2F)nc2sc3c(c12)CCCC3,0,0,0,8
CCS(=O)(=O)N1CCN(Cc2ccc(OC)cc2)CC1,0,0,6,38
COc1ccc(-c2ccc(S(=O)(=O)N3CCOCC3)cc2)cc1,0,0,-1,11
CCN1CCN(c2ncc(-c3ccccc3)cc2C=O)CC1,2,0,36*,-2
COc1ccc(CCNc2nc(-c3c(C)noc3C)ncc2C)cc1,1,0,41*,-4
CCOC(=O)c1nn(-c2ccc(F)cc2)c(=O)c2c(NC(=O)CC)scc12,0,0,-10,0
CC(=O)c1ccc(NC(=O)CSc2ccc3nnc(-c4ccc(F)cc4)n3n2)cc1,-1,0,8,-3
Cc1oc(C)c(C(=O)O)c1CSc1ccccc1C(=O)O,1,0,3,5
CCn1c(SCc2cccnc2)nnc1-c1cc2ccccc2cc1O,0,0,44*,-2
CCCCOc1ccc(N2C(N)=NC(N)=NC2(C)C)cc1,0,0,37*,3
COC(=O)c1ccc(-c2cnc3ccc(NC4CCC(O)CC4)nn23)cc1 (stereo not given),1,0,41*,-4
Cc1cc(OC(C)C(=O)N(Cc2ccco2)C2CCS(=O)(=O)C2)ccc1Cl (stereo not given),-1,0,8,7
O=C(c1ccc(NCCO)cc1)C1C[C@H]1c1ccc(Cl)cc1 (stereo not given in full),-1,.,.,.
Cc1ccc(-n2nc3c(c2NC(=O)c2cc([N+](=O)[O-])ccc2Cl)CSC3)c(C)c1,1,0,71*,16
Cc1ccccc1CSCC(=O)N/N=C/c1ccccc1O,1,0,5,4
SMILES,GPR151 ag,FBW7 act,TEAD-YAP block,MITF inh
CCOC(=O)c1ccccc1NC(=O)Cc1c(C(=O)O)n(CC)c2ccccc12,-1,0,-9,8
CNC(=O)c1ccccc1Nc1cc(NC(=O)Cc2ccc(OC)cc2)ncc1C#N,0,0,40*,-10
O=C(COc1ccccc1-c1ccccc1)N/N=C/c1ccncc1,-2,1,52*,15
Oc1c(C(Nc2ccccn2)c2ccc(C(F)(F)F)cc2)ccc2cccnc12 (stereo not given),-2,-2,46*,3
C=CCn1c(SCC(=O)Nc2ccccc2)nnc1-c1ccccc1O,-1,0,33*,-4
CCN1CCN(C(=O)c2nc(-c3ccc(C)cc3)n3c2CCCCC3)CC1,3,0,0,11
Cc1cc(C=C2C(=O)NC(=S)NC2=O)c(C)n1-c1cccc(C(=O)O)c1,2,0,-1,78*
CCOc1ccccc1OCC(=O)N/N=C(\CCC(=O)O)c1ccccc1,0,0,59*,-5
Oc1ccccc1N=Nc1ccccc1O,0,0,73*,72*
Cc1cccc(CNC(=O)C2CC23CCN(C(=O)c2cc(-c4ccccc4)no2)CC3)n1 (stereo not given),3,0,9,3
CC(=O)NC(c1ccccc1F)c1ccc2cccnc2c1O (stereo not given),-2,0,84*,-11
O=C(c1ccc(Sc2ccc(Br)cc2)c([N+](=O)[O-])c1)N1CCN(Cc2ccccc2)CC1,-1,0,-1,20
CCOC(=O)/C=C/C(=O)Nc1cc(Cl)c(Cl)cc1Cl,1,0,58*,-1
Cc1ccc(/C=C2/CN(C)C/C(=C/c3ccc(C)o3)C2=O)o1,0,0,2,0
COc1ccccc1-n1c(SCC(=O)Nc2nc(C)cs2)nnc1-c1cccnc1,-1,0,53*,11
Cc1cc(C(=O)N/N=C2\CCCC(=O)C2)c2ccccc2n1,0,0,40*,-7
CCN(CC)C(=O)c1cn(CCC#N)nc1-c1ccc(F)cc1,-1,2.1*,-4,10
O=C1CC(c2nc3ccccc3[nH]2)CN1c1ccccc1Cl (stereo not given),1,0,-7,9
O=C(Nc1ccccc1)c1cc2ccccc2oc1=Nc1ccccc1,-1,0,-49,-6
Cc1cccc(C)c1OCC(=O)N/N=C/c1ccccc1O,1,0,51*,13
Cc1ccc(C)c(CN2CCN3C(=O)[C@@H](C)NC(=O)[C@H]3C2)c1,-1,0,8,8
Cc1ccc(O)c(N=Nc2ccc(S(=O)(=O)O)cc2)c1,-7,0,14,9
Cc1ccccc1/C=N/Nc1ccc(S(N)(=O)=O)cc1[N+](=O)[O-],1,2.0*,-13,14
COc1ccc(CNC(=O)Cc2ccc(-n3cccc3)cc2)cc1,-1,0,45*,16
O=C([C@@H](O)c1ccccc1Cl)N1CCC(Nc2ccc3[nH]ncc3c2)CC1,0,0,-11,13
CCOc1cccc2c1OC1(C)C(C(=O)Nc3ccc(Cl)cc3)C2NC(=S)N1CCCOC (stereo not given),-1,0,-12,13
O=[N+]([O-])c1cc(C(F)(F)F)ccc1NCCNCCO,0,0,12,-7
COc1ccccc1-n1c(SCC(=O)Nc2nc(C)cs2)nnc1-c1ccncc1,1,0,51*,-7
O=C(Nc1ccc(N2CCOCC2)cc1)c1cc([N+](=O)[O-])ccc1Cl,0,0,35*,-1
CN1CCN(c2ccc(-c3cncc(/C=C/c4ccccc4)n3)cn2)CC1,0,0,41*,-19
